Reference: PubChem BioAssay
“And” between values parts separate entries of the source, which are not always exact repeats. Equal entries are not always repeated. The source made the active and inactive calls. Unless noted, no stated cut-off is given here; in the data, active means inhibition above about 80%; inactive means the rest.

Experiment: HTB85 osteosarcoma cell growth inhibition, synergistic combos for chromothripsis tumors, BGB or cisplatin IC20 combos (AID 1671453);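 further: cells exposed for 96 hours before readout; 0% = vehicle DMSO and 100% = high DMSO killing control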
Conditions: HTB85 osteosarcoma cells, drug combinations, measured here: with BGB IC20, at 0.5 µM, stronger effect = higher value

Compound	inhibition
CCOC(=O)NCCCC(=O)NCCc1ccccc1	-7.26% and 6.66%
C[C@@]1(c2nc3c(C(N)=O)cccc3[nH]2)CCCN1	-26.4% and -15.6%
O=C(NCC1(c2nc(-c3ccccc3)cs2)CCOCC1)c1cccc(-c2noc(C(F)(F)F)n2)c1	-38.8% and -0.919%

Same assay, conditions: HTB85 osteosarcoma cells, drug combinations, measured here: with BGB IC20, at 5 µM, stronger effect = higher value

Compound	inhibition
CCOC(=O)NCCCC(=O)NCCc1ccccc1	-10.7% and -19.1%
C[C@@]1(c2nc3c(C(N)=O)cccc3[nH]2)CCCN1	-37.2% and -23.1%
O=C(NCC1(c2nc(-c3ccccc3)cs2)CCOCC1)c1cccc(-c2noc(C(F)(F)F)n2)c1	-58.5% and 4.11%

Same assay, conditions: HTB85 osteosarcoma cells, drug combinations, measured here: with cisplatin IC20, at 0.5 µM, stronger effect = higher value

Compound	inhibition
CCOC(=O)NCCCC(=O)NCCc1ccccc1	-27.1% and -24.2%
C[C@@]1(c2nc3c(C(N)=O)cccc3[nH]2)CCCN1	-25.2% and -2.08%
O=C(NCC1(c2nc(-c3ccccc3)cs2)CCOCC1)c1cccc(-c2noc(C(F)(F)F)n2)c1	-26.7% and 6.6%

Same assay, conditions: HTB85 osteosarcoma cells, drug combinations, measured here: with cisplatin IC20, at 5 µM, stronger effect = higher value

Compound	inhibition
CCOC(=O)NCCCC(=O)NCCc1ccccc1	18% and -25.8%
C[C@@]1(c2nc3c(C(N)=O)cccc3[nH]2)CCCN1	-5% and -37.1%
O=C(NCC1(c2nc(-c3ccccc3)cs2)CCOCC1)c1cccc(-c2noc(C(F)(F)F)n2)c1	-31.5% and 8.1%

Same assay, conditions: HTB85 osteosarcoma cells, drug combinations, single agent, at 5 µM, stronger effect = higher value

Compound	inhibition
CCOC(=O)NCCCC(=O)NCCc1ccccc1	-17.5% and -2.77%
C[C@@]1(c2nc3c(C(N)=O)cccc3[nH]2)CCCN1	-8.07% and -11.2%
O=C(NCC1(c2nc(-c3ccccc3)cs2)CCOCC1)c1cccc(-c2noc(C(F)(F)F)n2)c1	-23.9% and 9.32%

Experiment: CRL2098 osteosarcoma cell growth inhibition, synergistic combos for chromothripsis tumors, BGB or cisplatin IC20 combos (AID 1671454);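 further: cells exposed for 96 h before readout; 0% = vehicle DMSO and 100% = killing by high DMSO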
Conditions: CRL2098 osteosarcoma cells, drug combinations, at 0.5 µM, stronger effect = higher value

Compound	inhibition
CCOC(=O)NCCCC(=O)NCCc1ccccc1	-89.4% (inactive) and -48.9% (inactive)
C[C@@]1(c2nc3c(C(N)=O)cccc3[nH]2)CCCN1	-55.3% (inactive) and -67.8% (inactive)
O=C(NCC1(c2nc(-c3ccccc3)cs2)CCOCC1)c1cccc(-c2noc(C(F)(F)F)n2)c1	-56.1% (inactive) and -1.16% (inactive)

Same assay, conditions: CRL2098 osteosarcoma cells, drug combinations, measured here: combination with BGB at IC20, at 0.5 µM, stronger effect = higher value

Compound	inhibition
CCOC(=O)NCCCC(=O)NCCc1ccccc1	-73.5% and 13.5%
C[C@@]1(c2nc3c(C(N)=O)cccc3[nH]2)CCCN1	-51.9% and -45%
O=C(NCC1(c2nc(-c3ccccc3)cs2)CCOCC1)c1cccc(-c2noc(C(F)(F)F)n2)c1	-61.3% and -10.8%

Same assay, conditions: CRL2098 osteosarcoma cells, drug combinations, measured here: combination with cisplatin at IC20, at 0.5 µM, stronger effect = higher value

Compound	inhibition
CCOC(=O)NCCCC(=O)NCCc1ccccc1	-117% and -69.6%
C[C@@]1(c2nc3c(C(N)=O)cccc3[nH]2)CCCN1	-90.3% and -100%
O=C(NCC1(c2nc(-c3ccccc3)cs2)CCOCC1)c1cccc(-c2noc(C(F)(F)F)n2)c1	-66.8% and 10.9%

Experiment: HD-MB03 medulloblastoma cell growth inhibition, synergistic combos for chromothripsis tumors, BGB or cisplatin IC20 combos (AID 1671455; in the data active means inhibition above about 83%;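 further: 0% = vehicle DMSO and 100% = high DMSO as cytotoxic control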)
Conditions: HD-MB03 medulloblastoma cells, at 0.5 µM, stronger effect = higher value

Compound	inhibition
CCOC(=O)NCCCC(=O)NCCc1ccccc1	-22.5% (inactive) and -0.04% (inactive)
C[C@@]1(c2nc3c(C(N)=O)cccc3[nH]2)CCCN1	-10.9% (inactive) and -9.85% (inactive)
O=C(NCC1(c2nc(-c3ccccc3)cs2)CCOCC1)c1cccc(-c2noc(C(F)(F)F)n2)c1	-15.6% (inactive) and 10.1% (inactive)

Same assay, conditions: HD-MB03 medulloblastoma cells, measured here: combo with BGB at IC20, at 0.5 µM, stronger effect = higher value

Compound	inhibition
CCOC(=O)NCCCC(=O)NCCc1ccccc1	-19.9% and -14.2%
C[C@@]1(c2nc3c(C(N)=O)cccc3[nH]2)CCCN1	-9.31% and -21.4%
O=C(NCC1(c2nc(-c3ccccc3)cs2)CCOCC1)c1cccc(-c2noc(C(F)(F)F)n2)c1	-9.59% and 1.06%

Same assay, conditions: HD-MB03 medulloblastoma cells, measured here: combo with cisplatin at IC20, at 0.5 µM, stronger effect = higher value

Compound	inhibition
CCOC(=O)NCCCC(=O)NCCc1ccccc1	-31.5% and 17.9%
C[C@@]1(c2nc3c(C(N)=O)cccc3[nH]2)CCCN1	-20.2% and -6.83%
O=C(NCC1(c2nc(-c3ccccc3)cs2)CCOCC1)c1cccc(-c2noc(C(F)(F)F)n2)c1	-27.9% and 14.3%

Experiment: UWB1.289 ovarian carcinoma cell growth inhibition, synergistic combos for chromothripsis tumors, BGB or cisplatin combos (AID 1671456);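 further: cells exposed to compound for four days; 0% = vehicle DMSO and 100% = killing by high DMSO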
Conditions: UWB1.289 ovarian carcinoma cells, at 0.5 µM, stronger effect = higher value

Compound	inhibition
CCOC(=O)NCCCC(=O)NCCc1ccccc1	-19.7% (inactive) and -14.9% (inactive)
C[C@@]1(c2nc3c(C(N)=O)cccc3[nH]2)CCCN1	-10.2% (inactive) and 3.78% (inactive)
O=C(NCC1(c2nc(-c3ccccc3)cs2)CCOCC1)c1cccc(-c2noc(C(F)(F)F)n2)c1	-12.3% (inactive) and 13.4% (inactive)

Same assay, conditions: UWB1.289 ovarian carcinoma cells, measured here: inhibition with BGB combination, at 0.05 µM, stronger effect = higher value

Compound	inhibition
CCOC(=O)NCCCC(=O)NCCc1ccccc1	-30.7% and -21.8%
C[C@@]1(c2nc3c(C(N)=O)cccc3[nH]2)CCCN1	-8.84% and -23.2%
O=C(NCC1(c2nc(-c3ccccc3)cs2)CCOCC1)c1cccc(-c2noc(C(F)(F)F)n2)c1	-8.63% and 3.2%

Same assay, conditions: UWB1.289 ovarian carcinoma cells, measured here: inhibition with cisplatin combination, at 0.05 µM, stronger effect = higher value

Compound	inhibition
CCOC(=O)NCCCC(=O)NCCc1ccccc1	-28.1% and -20.9%
C[C@@]1(c2nc3c(C(N)=O)cccc3[nH]2)CCCN1	-15.9% and -9.39%
O=C(NCC1(c2nc(-c3ccccc3)cs2)CCOCC1)c1cccc(-c2noc(C(F)(F)F)n2)c1	0.295% and 28.5%

Experiment: LFS_MB_2R medulloblastoma cell growth inhibition, synergistic combos for chromothripsis tumors, cisplatin combos (AID 1671457);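 further: cells exposed to compound for four days before readout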
Conditions: LFS_MB_2R medulloblastoma cells, at 0.5 µM, stronger effect = higher value

Compound	inhibition
CCOC(=O)NCCCC(=O)NCCc1ccccc1	-12.3% (inactive) and -24.7% (inactive)
C[C@@]1(c2nc3c(C(N)=O)cccc3[nH]2)CCCN1	-15.2% (inactive) and -24.4% (inactive)
O=C(NCC1(c2nc(-c3ccccc3)cs2)CCOCC1)c1cccc(-c2noc(C(F)(F)F)n2)c1	0.9% (inactive) and 4.52% (inactive)

Same assay, conditions: LFS_MB_2R medulloblastoma cells, measured here: combination with cisplatin, at 0.5 µM, stronger effect = higher value

Compound	inhibition
CCOC(=O)NCCCC(=O)NCCc1ccccc1	-9.92% and -32%
C[C@@]1(c2nc3c(C(N)=O)cccc3[nH]2)CCCN1	-24.8% and -30.4%
O=C(NCC1(c2nc(-c3ccccc3)cs2)CCOCC1)c1cccc(-c2noc(C(F)(F)F)n2)c1	0.458% and 8.71%
